# Source: PubChem BioAssay AID2073 (Sanford-Burnham Center for Chemical Genomics, 2009)
# Screen size: about 290,000 compounds; about 570 (0.2%) were called active. Roughly 1% stayed inconclusive and do not appear here. Rule as the data show it: active = inhibition mostly above about 51% (no sharp cut-off); inconclusive = no clear call, values can overlap the other calls; inactive = mostly below about 53%. For the sample, actives were picked, then their nearest neighbours and some compounds at random.
# Molecular target: Voltage-dependent N-type calcium channel subunit alpha-1B (Homo sapiens) (UniProt Q00975)
# Assay: disruptors of CaV2.2 binding to Mint1 – biochemical, HTRF (AID 2073)
# Details: HTRF protein-protein interaction, Mint1-CaV2.2, at 20 µM, stronger effect = higher value
# [1] = measured here: average of repeat tests
# Sequence of Voltage-dependent N-type calcium channel subunit alpha-1B (Homo sapiens) (Q00975 whole entry, looked up): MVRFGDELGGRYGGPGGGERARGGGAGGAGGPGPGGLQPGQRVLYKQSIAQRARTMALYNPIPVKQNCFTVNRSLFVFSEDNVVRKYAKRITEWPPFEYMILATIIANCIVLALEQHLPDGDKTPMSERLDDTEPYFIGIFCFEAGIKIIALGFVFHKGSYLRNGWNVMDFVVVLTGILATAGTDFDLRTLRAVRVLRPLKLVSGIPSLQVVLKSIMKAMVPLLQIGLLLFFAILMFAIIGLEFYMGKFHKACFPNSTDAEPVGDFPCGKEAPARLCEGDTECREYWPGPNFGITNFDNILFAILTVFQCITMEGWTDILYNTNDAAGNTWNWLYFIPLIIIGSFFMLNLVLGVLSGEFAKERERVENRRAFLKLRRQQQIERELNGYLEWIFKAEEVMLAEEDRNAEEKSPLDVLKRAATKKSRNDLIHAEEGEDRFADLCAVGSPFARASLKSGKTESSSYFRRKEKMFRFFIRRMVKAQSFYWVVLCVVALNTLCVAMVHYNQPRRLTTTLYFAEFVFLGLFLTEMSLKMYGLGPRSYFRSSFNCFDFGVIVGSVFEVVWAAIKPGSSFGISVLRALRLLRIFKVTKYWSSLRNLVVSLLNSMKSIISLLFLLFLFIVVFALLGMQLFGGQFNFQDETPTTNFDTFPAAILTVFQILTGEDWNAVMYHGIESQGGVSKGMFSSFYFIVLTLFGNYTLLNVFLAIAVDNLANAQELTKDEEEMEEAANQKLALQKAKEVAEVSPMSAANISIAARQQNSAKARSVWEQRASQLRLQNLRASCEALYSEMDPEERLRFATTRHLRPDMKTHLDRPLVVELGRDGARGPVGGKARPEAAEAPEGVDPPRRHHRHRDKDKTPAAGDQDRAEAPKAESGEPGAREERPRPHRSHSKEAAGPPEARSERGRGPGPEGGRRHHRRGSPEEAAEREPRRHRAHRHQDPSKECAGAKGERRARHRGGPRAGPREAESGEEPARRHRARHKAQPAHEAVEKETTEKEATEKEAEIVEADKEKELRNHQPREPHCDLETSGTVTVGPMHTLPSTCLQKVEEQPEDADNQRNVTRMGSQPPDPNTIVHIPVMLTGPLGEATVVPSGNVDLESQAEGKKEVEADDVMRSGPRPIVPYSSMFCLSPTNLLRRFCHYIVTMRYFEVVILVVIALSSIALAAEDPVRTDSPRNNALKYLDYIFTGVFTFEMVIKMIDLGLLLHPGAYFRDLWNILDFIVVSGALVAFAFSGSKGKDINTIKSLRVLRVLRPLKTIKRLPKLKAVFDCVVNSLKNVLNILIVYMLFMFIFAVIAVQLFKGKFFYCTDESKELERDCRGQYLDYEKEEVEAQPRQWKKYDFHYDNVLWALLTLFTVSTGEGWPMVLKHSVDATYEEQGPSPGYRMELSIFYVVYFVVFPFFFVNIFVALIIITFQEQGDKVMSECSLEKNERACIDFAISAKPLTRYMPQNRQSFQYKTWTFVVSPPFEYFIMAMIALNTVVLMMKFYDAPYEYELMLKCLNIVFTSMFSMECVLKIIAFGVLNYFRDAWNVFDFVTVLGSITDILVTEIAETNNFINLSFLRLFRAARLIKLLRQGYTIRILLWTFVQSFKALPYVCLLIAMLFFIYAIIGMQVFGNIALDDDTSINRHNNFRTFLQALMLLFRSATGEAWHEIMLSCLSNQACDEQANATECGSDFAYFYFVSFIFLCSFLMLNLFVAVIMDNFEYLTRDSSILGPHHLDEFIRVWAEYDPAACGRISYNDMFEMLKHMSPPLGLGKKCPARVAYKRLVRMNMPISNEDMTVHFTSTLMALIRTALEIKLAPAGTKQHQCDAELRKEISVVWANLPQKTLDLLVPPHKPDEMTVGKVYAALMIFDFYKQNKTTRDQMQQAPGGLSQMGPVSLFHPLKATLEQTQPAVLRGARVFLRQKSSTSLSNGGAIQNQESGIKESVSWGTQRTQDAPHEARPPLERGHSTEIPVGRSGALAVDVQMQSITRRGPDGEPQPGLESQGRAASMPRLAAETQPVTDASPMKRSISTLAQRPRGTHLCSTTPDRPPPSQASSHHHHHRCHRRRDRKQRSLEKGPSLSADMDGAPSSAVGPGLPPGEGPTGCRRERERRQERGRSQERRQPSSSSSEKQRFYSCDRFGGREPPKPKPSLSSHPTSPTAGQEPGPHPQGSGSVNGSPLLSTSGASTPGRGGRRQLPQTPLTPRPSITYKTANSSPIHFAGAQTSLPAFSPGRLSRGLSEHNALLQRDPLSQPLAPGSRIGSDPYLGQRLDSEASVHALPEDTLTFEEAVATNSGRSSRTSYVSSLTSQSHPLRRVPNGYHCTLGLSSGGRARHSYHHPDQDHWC
SMILES,inhibition,inhibition [1] [%]
O=C(Nc1ccc2oc(-c3ccccc3Cl)nc2c1)c1ncn[nH]1,28.3% (inactive),–
COc1cc(/C=C(\C#N)c2nc3ccccc3s2)cc([N+](=O)[O-])c1O,40.5% (inactive),–
CC(C)Oc1ccc(/C=C(\NC(=O)/C=C/c2ccco2)C(=O)NCCc2nc3ccccc3[nH]2)cc1,9.4% (inactive),–
Cc1nc2ccc(NC(=O)N(C(C)C)C(C)C)cc2s1,10.4% (inactive),–
CCN(CC)c1nc2c3c(nc4c(c3c1C#N)CC(=O)N4c1ccc(Cl)cc1)NC(C)=N2,15.5% (inactive),–
O=C(CN1C(=O)C2C3C=CC(C4CC34)C2C1=O)Oc1ccccc1 (centres undefined),-1.6% (inactive),–
O=c1oc2c(O)c(O)cc3c(=O)oc4c(O)c(O)cc1c4c23,9.6% (inactive),–
NC(=O)C1(C(N)=O)OC1c1ccc(Cl)cc1Cl (centres undefined),6.5% (inactive),–
O=C(Nc1ccc(Cl)cc1)Nc1nnc(-c2ccncc2)s1,14.4% (inactive),–
Cc1ccccc1NC1=C(Cl)C(=O)OC1NC(=O)c1ccccc1 (centres undefined),-0.5% (inactive),–
Cc1cccc(C)c1-n1c(C)nn(CC2CC2)c1=O,-5.7% (inactive),–
O=C(CC1NCCNC1=O)Nc1cccc([N+](=O)[O-])c1 (centres undefined),-6.8% (inactive),–
O=c1cc2oc3cc(O)c(O)cc3c(-c3ccccc3[N+](=O)[O-])c-2cc1O,15.9% (inactive),–
CNc1ccc(Br)cc(C(=O)/C=C/c2cccc(Cl)c2Cl)c1=O,41.9% (inactive),–
Cc1ccc(S(=O)(=O)N2c3ccccc3OCC2C(C)(C)C)cc1 (centres undefined),1.7% (inactive),–
O=c1[nH]c(SCc2n[nH]c(=S)n2-c2ccccc2)nc2sc3c(c12)CCC3,17.3% (inactive),–
COc1ccc(N2CC(C(=O)N/N=C/c3c[nH]c4ccccc34)CC2=O)cc1 (centres undefined),17.8% (inactive),–
O=C(NCc1cccnc1)NC(=O)c1ccc(Cl)cc1,-3% (inactive),–
Cc1nc2sc(C(c3cccc(F)c3)N3CCN(C(=O)c4ccco4)CC3)c(O)n2n1 (centres undefined),3.9% (inactive),–
Cc1ccc(N2CCN(/N=C/C=C/c3ccccc3)CC2)cc1,2.8% (inactive),–
O=C1OC(c2ccc(F)cc2)=C/C1=C\c1ccc([N+](=O)[O-])o1,73% (active),–
COc1cc(CNc2ccc3[nH]c(=O)[nH]c3c2)cc(Br)c1OCC(=O)NC(C)(C)C,-33% (inactive),–
O=S(=O)(c1ccc(F)c(F)c1)N1CCCc2ccccc21,-1.2% (inactive),–
O=[N+]([O-])c1cc(Cl)ccc1N1CCCC1,-1.5% (inactive),–
CC(=O)Cn1cnc2c(sc3nc(C)cc(C)c32)c1=O,-5.8% (inactive),–
CCOC(=O)c1c(N2C(=O)C3CC(C)=C(C)CC3C2=O)sc(C)c1C (centres undefined),-2.7% (inactive),–

SMILES,inhibition,inhibition [1] [%]
O=C(NCCN1CCOCC1)/C(=C\c1ccccc1Cl)NC(=O)c1ccccc1,9.8% (inactive),–
C[C@H]1[C@H](C)CC[C@]2(C(=O)O)CC[C@]3(C)C(=CC[C@@H]4[C@@]5(C)CC[C@H](O)C(C)(C)[C@@H]5CC[C@]43C)[C@H]12,41.1% (inactive),–
COc1ccccc1CNC(=O)/C=C/c1ccc(Br)o1,79.5% (active),–
O=C(O)Cn1nnnc1-c1ccc(F)cc1,0% (inactive),–
O=C(N/N=C/c1ccccc1)c1ccc(CN2C(=O)c3cccc4cccc2c34)cc1,36.4% (inactive),–
O=C(Nc1ccc2c(c1)OCO2)C1CC(=O)N(c2cccc(Cl)c2)C1 (centres undefined),-1.9% (inactive),–
NC(=O)CCC(NS(=O)(=O)c1ccc(Cl)cc1)C(=O)NCc1ccccc1 (centres undefined),-16.2% (inactive),–
CSc1nc(N2CCN(c3ccccc3)CC2)cc(N2CCN(c3ccccc3)CC2)n1,18.7% (inactive),–
N#Cc1c(N)sc2c1CCN(CCc1ccccc1)C2,3.3% (inactive),–
Cc1cc(C)c(C#N)c(Nc2ccccc2Cl)n1,5.7% (inactive),–
O=C(COC(=O)c1cc(-c2ccco2)nc2ccccc12)NCc1ccccc1,25.4% (inactive),–
CNC(=O)CCn1nc(-c2ccc(C)cc2)c2ccccc2c1=O,-2.1% (inactive),–
O=C(N/N=C/c1ccc(O)cc1O)c1ccc(CN2C(=O)c3cccc4cccc2c34)cc1,69.5% (active),–
CCOC(=O)C1CCN(C(=O)Nc2ccc3nccnc3c2)CC1,24.5% (inactive),–
N#CC1=C2SCN(Cc3ccco3)CN2C(=O)CC1c1ccccc1F (centres undefined),84.1% (inactive),33.2
CCN(C(=O)COC(=O)c1c(C)nn(-c2ccccc2)c1C)C1CCS(=O)(=O)C1 (centres undefined),6.4% (inactive),–
CC(C)NC(=O)C1(S(=O)(=O)c2ccccc2)CC=CC1,4.8% (inactive),–
N=C1C(c2nc(-c3ccc(Br)cc3)cs2)=C(O)CN1NC(=O)c1ccc([N+](=O)[O-])cc1,34.5% (inactive),–
CC(=O)c1sc2nc(CSc3nnnn3-c3ccccc3)[nH]c(=O)c2c1C,80.6% (active),–
CS(=O)(=O)NCCSCc1c(Cl)cccc1Cl,28.1% (inactive),–
Cc1ccc(-n2cccc2/C=C2/C(=N)N3C(=NC2=O)SN=C3S(C)(=O)=O)cc1Cl,29.3% (inactive),–
O=C(Nc1ccccc1Cl)c1ccccc1,23.6% (inactive),–
Fc1ccc(N=Cc2ccc[nH]2)cc1,-9.3% (inactive),–
CC1=NN(C(N)=S)C(=O)C1N=Nc1c(Cl)cc([N+](=O)[O-])cc1Cl (centres undefined),-6.1% (inactive),–
O=C1CC(c2ccco2)Cc2nc(Nc3ccc(F)cc3)ncc21 (centres undefined),6.4% (inactive),–
O=C(CCNC(=O)N1CCn2c1nc1ccccc12)NCc1ccccc1,-1.3% (inactive),–

SMILES,inhibition,inhibition [1] [%]
CSc1nc(-c2ccco2)cc(-c2ccccc2)c1C#N,15.4% (inactive),–
NS(=O)(=O)c1ccc(N=Nc2c(O)ccc3ccccc23)cc1,64.4% (active),–
CCc1ccccc1N1CSC2=C(C#N)C(c3ccccc3F)CC(=O)N2C1 (centres undefined),84.5% (active),–
Cc1ccc(/C(C#N)=C\c2ccc(N3CCOCC3)o2)cc1,43.4% (inactive),–
O=C(O)c1ccc(-n2c(=O)c3ccccc3c3ccccc3c2=O)cc1,-2.9% (inactive),–
O=C(NN1C(=O)C2C(C1=O)C1C=CC2C12CC2)c1ccncc1 (centres undefined),6% (inactive),–
O=C1N=C(N2CCN(c3ccccc3)CC2)S/C1=C/c1ccco1,-5% (inactive),–
COc1ccc(-c2cc(-c3ccco3)[nH]c(=O)c2C#N)cc1OC,0.3% (inactive),–
CC(=O)C1(C)OC(N)=C(C#N)C(c2ccccc2)C1(C#N)C#N (centres undefined),48% (inactive),–
CCCCc1ccc(-c2csc(/C(C#N)=C/c3ccc(C)o3)n2)cc1,16.8% (inactive),–
O=C1NC(=Nc2ccccc2)/C(=C/c2ccco2)S1,24.1% (inactive),–
COc1ccc(Nc2nc3[nH]c(=O)cc(O)c3s2)cc1,87.5% (inactive),17.2
O=C(COC(=O)c1ccc(NS(=O)(=O)c2cccs2)cc1)NCc1ccco1,59.4% (active),–
O=C(COC(=O)c1cnccn1)Nc1ccc(Cl)cc1,3.8% (inactive),–
C=CCN1C(=O)c2cccc3c(N4CCCCC4)ccc(c23)C1=O,53.2% (active),–
CCOC(=O)c1ccc2c(c1)C1C=CCC1C(C(=O)O)N2 (centres undefined),31% (inactive),–
CN1C(=O)CSC1=Nc1ccc(Br)cc1,-4.4% (inactive),–
Oc1ccc(N=C/C=C/c2ccc(Br)cc2)cc1-c1nc2ccccc2s1,62.9% (active),–
COc1cc(/C=N/N=C(/C(=O)c2ccccc2)c2ccccc2)cc(OC)c1O,-2.5% (inactive),–
Cc1nc2cc(NC(=O)N3CCN(c4ccccn4)CC3)ccc2o1,0% (inactive),–
CC(=O)c1ccc(NC(=O)c2cc3nc4c(c(C(F)(F)F)n3n2)CCCC4)cc1,33.2% (inactive),–
N#Cc1c(-c2cccc(Br)c2)cc(-c2ccco2)[nH]c1=O,53.9% (active),–
CN1CCN(c2c(F)cc3c(=O)c(C(=O)O)cn4c3c2SCC4)CC1,53.3% (active),–
CCC(C)/C(C)=N/NC(=O)CSc1nc2ccccc2[nH]1 (centres undefined),-5.4% (inactive),–
O=C(O)CSC(C(=O)Nc1ccc(Br)cc1)c1ccc(Cl)cc1 (centres undefined),9.9% (inactive),–
Cc1cc(-c2csc(NC(=O)c3ccc(C#N)cc3)n2)c(C)n1Cc1ccco1,74% (active),–

SMILES,inhibition,inhibition [1] [%]
O=C(/C=C/c1ccccc1)N1CCN(S(=O)(=O)c2ccc(F)cc2)CC1,-4.1% (inactive),–
Cn1c(=O)c2c(-c3ccc(C(C)(C)C)cc3)n(CC3CCCO3)cc2n(C)c1=O (centres undefined),8.1% (inactive),–
COc1ccc(OC)c(NC(=O)CCC(=O)N(Cc2ccc(OC)c(OC)c2)c2nccs2)c1,0.5% (inactive),–
COc1cc(/C=N/NC(=O)c2ccncc2)ccc1OC(C)=O,11.8% (inactive),–
Cc1ccc(-c2[nH]c(-c3ccc(C(=O)O)cc3)nc2-c2ccccc2)cc1,47.8% (inactive),–
CCC(=O)Nc1ccc(C(=O)CSc2nc3ccccc3[nH]2)cc1,54.5% (active),–
Cc1cc(C)cc(NC(=S)Nc2cccc3cnccc23)c1,16.7% (inactive),–
COCCn1c(SCC(=O)Nc2ccc(F)cc2)nc2ccccc2c1=O,6.9% (inactive),–
COc1ccc(CNC(=O)Cn2nc([N+](=O)[O-])c(Br)c2C)cc1,2.9% (inactive),–
CCOC(=O)c1ccc(N=NN(C)C)cc1,-7% (inactive),–
Clc1ss/c(=N\c2ccccn2)c1Cl,6.4% (inactive),–
O=C(c1ccco1)N1CCN(Cc2cccc3ccccc23)CC1,3.9% (inactive),–
CCCc1[nH]c(=O)c(C#N)c2c1COC(C)(C)C2,-5.3% (inactive),–
Cc1cc(Cl)c(OCCOCCN2CCCCC2)c(Br)c1,-0.3% (inactive),–
O=C(CSc1nnc(SCc2ccccc2)s1)N/N=C/C=C/c1ccco1,50.1% (active),–
COc1ccc(-n2c(C)c(C(=O)O)c3cc(OC)c4ccccc4c32)cc1,13.1% (inactive),–
O=C(COC(=O)c1ccc(O)cc1)Nc1cccc(S(=O)(=O)NC2=NCCCCC2)c1,-9.8% (inactive),–
CC1=C(C(=O)O)N2C(=O)[C@@H](NC(=O)[C@H](N)c3ccccc3)[C@H]2SC1,-20.5% (inactive),–
CSc1nc(N2CCN(CCO)CC2)c2sc3nc(-c4ccco4)c4c(c3c2n1)CCC4,64% (active),–
O=C(O)CCCCC1CCSS1 (centres undefined),101% (active),–
Cc1ccsc1/C=N/NC(=O)CO,7.8% (inactive),–
CCn1cc(C(=O)O)c(=O)c2cc(F)c(N/N=C/c3ccccc3)cc21,6.4% (inactive),–
CP(=O)(COC(=O)c1ccccc1)COC(=O)c1ccccc1,-9.7% (inactive),–
COc1cccc2c1C(=O)C=C(C)C2=O,-19.2% (inactive),–
